Results on 53 compounds are retold here after PubChem BioAssay AID623911 (Vanderbilt High Throughput Screening Facility, 2012).

Hit rate of the full screen: of about 2,100 compounds, about 770 (37%) were called active. Some of the results follow. Unmarked numbers belong to inactive results.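 How the source made its calls: active means by-eye trace score of 1 for enhancers or -1 for inhibitors, so actives lie on both sides (some results past the limit were not filed as active); inactive means score 0, or 3 fluorescent, or 4 baseline rise.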

Chain of G protein-activated inward rectifier potassium channel 2 (Homo sapiens) + G protein-activated inward rectifier potassium channel 1 (Homo sapiens) (P48051 whole entry, looked up): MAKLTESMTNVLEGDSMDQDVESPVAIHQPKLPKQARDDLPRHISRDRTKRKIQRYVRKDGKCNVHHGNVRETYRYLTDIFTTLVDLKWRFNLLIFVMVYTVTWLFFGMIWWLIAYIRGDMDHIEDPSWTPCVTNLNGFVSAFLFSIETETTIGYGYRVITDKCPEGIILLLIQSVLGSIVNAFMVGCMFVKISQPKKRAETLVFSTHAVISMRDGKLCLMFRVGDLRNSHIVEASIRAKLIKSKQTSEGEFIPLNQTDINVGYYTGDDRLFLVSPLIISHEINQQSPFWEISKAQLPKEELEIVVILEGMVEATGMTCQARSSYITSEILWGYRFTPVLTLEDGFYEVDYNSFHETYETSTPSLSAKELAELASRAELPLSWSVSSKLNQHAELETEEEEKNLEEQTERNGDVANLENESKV
Chain of G protein-activated inward rectifier potassium channel 2 (Homo sapiens) + G protein-activated inward rectifier potassium channel 1 (Homo sapiens) (P48549 whole entry, looked up): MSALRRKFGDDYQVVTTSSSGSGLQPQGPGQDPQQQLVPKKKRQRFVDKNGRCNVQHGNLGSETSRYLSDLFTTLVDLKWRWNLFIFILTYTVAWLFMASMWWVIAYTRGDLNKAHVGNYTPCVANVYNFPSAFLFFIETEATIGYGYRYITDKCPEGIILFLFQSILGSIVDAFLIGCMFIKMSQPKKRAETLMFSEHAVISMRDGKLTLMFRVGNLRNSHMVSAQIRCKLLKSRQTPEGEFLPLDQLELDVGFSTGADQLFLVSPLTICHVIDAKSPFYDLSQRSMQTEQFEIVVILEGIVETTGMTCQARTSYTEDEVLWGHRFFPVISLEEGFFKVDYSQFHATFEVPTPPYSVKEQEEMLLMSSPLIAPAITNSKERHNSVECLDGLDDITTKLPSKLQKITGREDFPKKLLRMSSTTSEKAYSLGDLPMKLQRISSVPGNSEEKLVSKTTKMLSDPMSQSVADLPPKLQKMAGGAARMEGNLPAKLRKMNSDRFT

The assay concerns the target G protein-activated inward rectifier potassium channel 2 (Homo sapiens) + G protein-activated inward rectifier potassium channel 1 (Homo sapiens) (UniProt P48051+P48549). The assay is described as follows: GIRK1/2 thallium flux modulators, retest, confirmation, cell-based, HEK293 rmGlu8/hGIRK1/2, FluoZin-2 (AID 623911). Particulars: HEK293 rmGlu8/hGIRK1/2, thallium flux FluoZin-2; actives lie on both sides; glutamate co-added at its EC20 level.
`CC(=O)c1cccc(NC(=O)CCOc2ccccc2)c1`: the manual score was 0.
On to `CCc1sc(NC(=O)CN2CCOCC2)nc1-c1ccccc1`, for which the manual score was 0.
`Cc1ccc(C)c(C(=O)c2c(C)nc3sccn23)c1`: the manual score was -1 (active).
In the case of `CCOc1ccc(N2C(=O)/C(=C/c3cc(OC)c(OC)c(OC)c3)N(CC(=O)OC)C2=S)cc1`, the manual score is 0.
The figure for `COc1ccc(-n2c(=S)[nH]c3ccccc32)cc1` is 0; for `Cc1cccc(C(=O)NC(=S)NNC(=O)c2ccc(Cl)cc2)c1` it is 1 (active).
With `Cc1ccc(NC(=O)CSC(N)=O)cc1Cl`, the manual score was 1 (active).
Take `Cc1ccccc1C(=O)NNC(=S)NC(=O)c1ccccc1`: the manual score was 1 (active).
The figure for `CCOC(=O)c1cccc(NC(=O)CSc2nnc(C3CCCCC3)n2C)c1` is 0; for `COc1ccc(Nc2nc(C)cc(C)c2C#N)cc1OC` it is 0.
For `Cc1cc(=S)[nH]c2c(C)cccc12`, the manual score was 1 (active).
As for `CC1(C)Cc2c(sc3[nH]c(=S)n(Cc4ccco4)c(=O)c23)CO1`, the figure is 1 (active); as for `O=C1NC(=S)S/C1=C\c1ccc(SCc2ccccc2)o1`, 0.5; as for `Cc1ccc(-c2cc(-c3cccs3)[nH]n2)c(O)c1`, 0.
As for `COCCNC(=O)CCCCCn1c(=S)[nH]c2ccccc2c1=O`, the figure is 0.
The figure for `CC12CCC(C(=O)N3CCCc4ccccc43)(CC1=O)C2(C)C` (stereo not drawn) is 0; for `CC(C)(C)c1ccc(CN2C3=NCCCN3c3ccccc32)cc1` it is -1 (active); for `CCN(CC)c1ccc2cc(C=O)c(=O)oc2c1` it is 3.
On to `Fc1cccc2sc(Nc3nnc(-c4ccccc4)o3)nc12`, for which the manual score is 1 (active).
For the compound `CN1C=CC2=C(C#N)C(N)C(C#N)(C#N)C(c3ccccc3)C2C1` (stereo not drawn), the manual score was 3.
For the compound `CCOC(=O)N1CCN(C(=O)CN(Cc2ccccc2)S(=O)(=O)c2ccc(OC)c(C)c2)CC1`, the manual score is -1 (active).
As for `CCOC(=O)Cc1csc(NC(=S)NC(=O)c2ccccc2)n1`, the manual score was 1 (active).
On to `Cn1c(=O)c2c(nc3sccn32)n(C)c1=O`, for which the manual score was 0.
Turning to `O=c1c2ccccc2[nH]c(=S)n1CCN1CCN(Cc2ccccc2)CC1`, the manual score was 0.
Take `CC1=CC(C)(C)n2c(O)c(N=NC(N)=S)c3cccc1c32`: the manual score was 0.
Consider `COc1ccc(C(=O)CC(=O)C(=O)NCCc2cccc(C)c2)cc1`, for which the manual score is 0.5.
As for `C/C(=N\NC(=O)c1ccccc1)c1nc2ccccc2n1C`, the manual score was 0.
In the case of `Cc1cccn2c(=O)c3cc(C#N)c(=NC(=O)c4cccnc4)n(CC4CCCO4)c3nc12` (stereo not drawn), the manual score was 3.
As to `Oc1c(N=Nc2ccccn2)ccc2ccccc12`, the manual score was 1 (active).
`S=C(NCc1ccco1)N/N=C/c1ccc(Cl)cc1`: the manual score is 0.
In the case of `CCOC(=O)c1c(C)n(C)c2ccc(O)c(CN3CCC(C)CC3)c12`, the manual score was -1 (active).
As for `Cc1cccc2c1nc(-c1ccccc1)n1cnnc21`, the figure is 0; as for `CCN(CC)CCN1C(=O)c2oc3ccccc3c(=O)c2C1c1ccccc1` (stereo not drawn), 0; as for `Cc1nc(NCCc2ccc(S(N)(=O)=O)cc2)c2c(C)c(C)sc2n1`, 1 (active).
As to `Nc1nc(Nc2ccccc2)nc(NCc2ccco2)c1[N+](=O)[O-]`, the manual score is 0.
Consider `CCOc1ccc(NC(=O)NC23CC4CC(CC(C4)C2)C3)cc1`, for which the manual score was 1 (active).
Consider `COc1cc(NC(=O)CSCc2cnn(-c3ccccc3)c2-n2cccc2)cc(OC)c1`, for which the manual score was 0.
`CCOC(=O)c1ccccc1Nc1cn(C(C)=O)c2ccccc12`: the manual score was -0.5.
With `Cc1ccc(Cl)cc1NC(=S)NCc1cccn1C`, the manual score was 1 (active).
In the case of `NC(=O)SCC(=O)Nc1ccc(Cl)cc1`, the manual score was 1 (active).
On to `CCOC(=O)c1ccc(CNCc2ccc(Br)cc2)cc1`, for which the manual score was 0.
For the compound `COC(=O)c1c(NC(=S)Nc2ccc(F)cc2[N+](=O)[O-])sc2c1CCCCC2`, the manual score is 0.
The figure for `CN1CCN(C(=S)NC(=O)/C=C/c2cccc3ccccc23)CC1` is 0; for `CN(C)S(=O)(=O)c1cccc(NC(=S)Nc2cc(Cl)cc(Cl)c2)c1` it is 1 (active); for `Cc1ccc(-n2c(CSc3nc(C)cc(C)n3)nnc2SCC(=O)NCc2ccco2)cc1` it is 0.
As for `CCN(C(=O)c1cc(Cl)ccc1OC)C1CCCCC1`, the figure is -0.5; as for `C/C(CC(O)c1ccc2ccccc2n1)=N/O` (stereo not drawn), 0; as for `O=C(Nc1nnc(-c2ccc3c(c2)CCCC3)o1)c1ccccc1`, 1 (active).
For `S=C(Nc1ccc(Oc2ccccc2)cc1)NC1CCCC1`, the manual score is 1 (active).
The figure for `Cn1c(=O)c(NCCO)c2c3c(cccc31)C(=O)c1ccccc1-2` is 3; for `N[C@@H](Cc1ccccc1)c1nnc(SCc2ccccc2F)o1` it is 0.
As for `CCCn1nnc(NC(=O)COc2ccc(C3CCCCC3)cc2)n1`, the figure is 0.
Regarding `CCCCN(C)CC(O)Cn1cc(/C=C/C(=O)c2cccs2)c2ccccc21` (stereo not drawn), the manual score is 3.
